The source of these data is the OligoGym collection.

Targets include ZKSCAN4; ZIC5; ZMAT2; ZHX1; ZNF20; ZNF214; ZNF219; ZNF213; ZNF169; ZNF512B; ZNF548; ZNF583; ZNF550; ZNF592.
Common to all, as to experiment: pooled miR-30 sensor sort-seq; sequence = guide strand
Common to all, as to details: shRNA
Also: reference of the scale not given here.

In the assay with ZKSCAN4, TTGACTGGAGGCAAGTCCCTGC displayed a sensor-assay potency score (higher = more potent) of 0.176. In the assay with ZIC5, TCGAATCTTGCAGTAGTAGGGC yielded a sensor-assay potency score (higher = more potent) of 0.408.

On to TCATCTTCAGTCTCAGAGGTGG, for which, in the assay with ZIC5, the sensor-assay potency score (higher = more potent) was -0.487. For TTCTCTGATGTTTCTTTCCATT, in the assay with ZMAT2, the sensor-assay potency score (higher = more potent) is -1.41. Regarding TTGTATTAGATTCAGAAGCTGA, the sensor-assay potency score (higher = more potent) with ZHX1 was -0.592. Consider TACCATTGCATCTTCTCTGCAG, for which the sensor-assay potency score (higher = more potent) with ZKSCAN4 came to 0.382. For TTTCTCTTTCTTGTACGCTTTG, the sensor-assay potency score (higher = more potent) with ZMAT2 is -0.653.

For the sequence TTCAATAAGACTTCTATTCCGT, the sensor-assay potency score (higher = more potent) with ZKSCAN4 came out at 0.355. Still for that read-out and setting: under TAGTCTGTATTTCACCACCAAG stands -1.77. For TGAATCTTCATGTGCTTCCTCA, the sensor-assay potency score (higher = more potent) with ZIC5 is -0.349. Regarding TTTAGGTCCTACAACTTCCAGA, the sensor-assay potency score (higher = more potent) with ZKSCAN4 is -0.127. For TTCTTTTCTCTCTCTTCCGTGA, the sensor-assay potency score (higher = more potent) with ZMAT2 was -0.461.

TTGGATTCCAAGTCCACCTTGT gave a sensor-assay potency score (higher = more potent) in the assay with ZMAT2 of 0.567. Still for that read-out and setting: the result for AAAATCATAATCCTTCTGCTTC reads -0.213. Take TTGCAGATGAGCTCCTGCTTGA: the sensor-assay potency score (higher = more potent) with ZIC5 was -0.229.

For the sequence TTTCTCTCCACTGTGCGTCCTT, in the assay with ZNF20, the sensor-assay potency score (higher = more potent) was -0.157. In the assay with ZNF214, TCTGATGAAAGTGAACTCCGGA displayed a sensor-assay potency score (higher = more potent) of 0.913.

As for TTTATTGGGGACACGACTCTGC, in the assay with ZNF219, the sensor-assay potency score (higher = more potent) was 0.537. TTGTATTACGAAACCATCCAAG: in the assay with ZNF20, the sensor-assay potency score (higher = more potent) is -0.687.

Turning to TTCGGAATCCCTGCCATCCTCA, the sensor-assay potency score (higher = more potent) with ZNF213 is -0.738. On the same count and under the same terms, the result for TTCTGTAGGTCCTCCACCAAGG reads -1.39. In the assay with ZNF214, TTGGATGTCTATACAAGTCTGA displayed a sensor-assay potency score (higher = more potent) of 0.602. Consider TTGAGCCCAAAACCCAGGGTGG, for which the sensor-assay potency score (higher = more potent) in the assay with ZNF213 was -1.3. On to TTATAGAATTTCTCTTCTGTGT, for which, in the assay with ZNF214, the sensor-assay potency score (higher = more potent) was -0.222. Regarding TCCAACTCCAGCAACAGGCGTG, the sensor-assay potency score (higher = more potent) with ZNF219 is -0.967. As to TTCTATATGGATTCTCTCCATA, the sensor-assay potency score (higher = more potent) with ZNF20 is -1.01. In the case of TCTTGTGGAAAACACACCGTGA, the sensor-assay potency score (higher = more potent) in the assay with ZNF214 is -0.342. In the assay with ZNF169, TTGATAAGGTCTGATCTCTGGC registered a sensor-assay potency score (higher = more potent) of 0.151. Turning to TATACAAGTCTGATCTCTGAGA, the sensor-assay potency score (higher = more potent) with ZNF214 was -0.855.

Regarding TGTAGGTGATACTTGAGCGAGC, the sensor-assay potency score (higher = more potent) in the assay with ZNF219 was -0.911.

For the sequence TTTCACATGGTGTTATTCCAGG, the sensor-assay potency score (higher = more potent) with ZNF20 is -0.755. As for TTTCTGTACATTCTTTACCATC, the sensor-assay potency score (higher = more potent) with ZNF20 was -1.72. TTTTATAGAATTTCTCTTCTGT registered a sensor-assay potency score (higher = more potent) in the assay with ZNF214 of 1.04. Consider TTTGAGCCCAAAACCCAGGGTG, for which, in the assay with ZNF213, the sensor-assay potency score (higher = more potent) was -0.556. On the same count and under the same terms, under TGTAGGTCCTCCACCAAGGCGA stands -0.787; under TCACTGGCTGCTTCTGTAGGTC, -0.833. Turning to TGAGCTGTGACTAAAGTCCTTT, the sensor-assay potency score (higher = more potent) with ZNF214 was -0.611.

For TGAAGTTGTGAAGCACATCTAA, the sensor-assay potency score (higher = more potent) with ZNF20 was -0.501.

As for TAGAACTGTGACTAAAACCCTT, in the assay with ZNF214, the sensor-assay potency score (higher = more potent) was -0.352. As to TGTCTGGCCTGGCACCACCGGC, the sensor-assay potency score (higher = more potent) with ZNF213 was -1.68. Take TTCAATGTTCTGAACTTTCCAT: the sensor-assay potency score (higher = more potent) with ZNF20 is -0.266. Turning to TCTTTGATGAGTGTGAAGCTTT, the sensor-assay potency score (higher = more potent) with ZNF214 is -0.426. Take TTTCTCTTTAGTGCAAGCTTTA: the sensor-assay potency score (higher = more potent) with ZNF20 was -0.882. Turning to TAAACTTTGATTAAAGCTGTTA, the sensor-assay potency score (higher = more potent) in the assay with ZNF214 is -0.478. Consider TCGGGTTCCGCCTCCTCCGAGG, for which, in the assay with ZNF213, the sensor-assay potency score (higher = more potent) is -1.19. For the sequence TCTACTGACATGACATTTGTGT, the sensor-assay potency score (higher = more potent) with ZNF214 came to 0.423. As for TACCACAGTGCTTACATTCATA, the sensor-assay potency score (higher = more potent) with ZNF20 was -0.662.

Turning to ATCCCTGCCATCCTCATGCTGG, in the assay with ZNF213, the sensor-assay potency score (higher = more potent) is -1.09. For TCACTTTGGCCTTTGAGCCCAA, the sensor-assay potency score (higher = more potent) with ZNF213 was -0.58. TAATACTCTTCTGTTGCCCTTT returned a sensor-assay potency score (higher = more potent) in the assay with ZNF213 of 0.353. Consider TAAGACTTAGATTTCTCCTGGG, for which the sensor-assay potency score (higher = more potent) with ZNF20 was determined as 0.935. Still for that read-out and setting: the result for TATTAAGAGATGAATGACCCGT reads -0.0204. With TTAACCATTCCTGACACTGGGA, in the assay with ZNF214, the sensor-assay potency score (higher = more potent) is -0.384. On to TAGTGCAAGCTTTATCATGTGA, for which, in the assay with ZNF20, the sensor-assay potency score (higher = more potent) was -0.356.

For the sequence TTTCACTGGCTGCTTCTGTAGG, the sensor-assay potency score (higher = more potent) with ZNF213 is -0.917. Take TACTTGAGCCCGTAGATGCTGG: in the assay with ZNF512B, the sensor-assay potency score (higher = more potent) was -0.743. As to ATTCATAAGACCTTTCTCCTGT, in the assay with ZNF548, the sensor-assay potency score (higher = more potent) was 0.892.

As for TTCTTCATATGTCTCTTGCTTT, the sensor-assay potency score (higher = more potent) with ZNF583 is -0.61. With ATGAGTTCTGAGCTGCATCTGA, the sensor-assay potency score (higher = more potent) with ZNF550 is -0.453.

Turning to TTAGTGACACTAGCCACTCTTT, the sensor-assay potency score (higher = more potent) in the assay with ZNF592 is -0.994.
